From PubChem BioAssay
Compounds with a hit are over-represented: about 2.4% of the library has one in this group of screens.
Pol eta inh-1 = DNA polymerase eta (human) inhibition | Q9Y253 | recombinant Pol eta, fluorescent DNA replication assay | Potency, µM (highest dose often 114 µM), without a hit: at the top dose activity change, negative = inhibition, most hits filed as inhibitors | hit rate 1.2% among 390,000 | AID 588591; further: potency means the concentration at half of the fitted maximal effect; on the % scale 0 is the no-effect control and ±100 the full control effect
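Pol eta (10 nM) was preincubated with compounds for 15 min at room temperature, after which fluorescent replication substrate (50 nM final) was added to start the reaction. Fluorescence was read kinetically at 0 and 10 min.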
FEN1 inh-1 = inhibitors of human flap endonuclease 1 | P39748 | Recombinant FEN1 flap cleavage, fluorescence, 15 min | Potency, µM (titrated, usually from 114 µM), inactives show at the highest dose activity change, negative = inhibition, actives largely listed as inhibitors | hit rate 0.35% among 390,000 | AID 588795; further: potency means the concentration at half of the fitted maximal effect; on the % scale 0 is the no-effect control and ±100 the full control effect; nearly all actives have a fitted effect of over 65% in size
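Read-out was taken twice, immediately and after 15 min, following addition of 50 nM substrate to 10 nM FEN1 that had sat with test compound for 15 min at room temperature. Curves came from a four-parameter Hill model.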
Pol beta inh-1 = DNA polymerase beta (human) inhibition; Pol beta primer extension/strand displacement, fluorescence kinetic; Potency, µM (titrated, usually from 114 µM), inactives show at the top dose activity change, negative = inhibition, most hits filed as inhibitors; hit rate 1.3% among 340,000; AID 485314; further: potency means the concentration at half of the fitted maximal effect; on the % scale 0 is the no-effect control and ±100 the full control effect
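Enzyme-only controls used 10 nM Pol beta; buffer lacking enzyme served as negative control. Compound preincubated 15 min, then 50 nM substrate added; 0 and 10 min reads at room temperature.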
WRN helicase inh = WRN helicase (human) inhibition | Q14191 | WRN helicase unwinding, fluorescent forked duplex, kinetic | Potency, µM (top dose mostly 114 µM), inactives show at the highest dose activity change, negative = inhibition, hits mostly inhibitors | hit rate 0.46% among 360,000; further: potency means the concentration at half of the fitted maximal effect; on the % scale 0 is the no-effect control and ±100 the full control effect; nearly all actives have a fitted effect of over 55% in size
Target sequence (Q14191 whole entry, looked up): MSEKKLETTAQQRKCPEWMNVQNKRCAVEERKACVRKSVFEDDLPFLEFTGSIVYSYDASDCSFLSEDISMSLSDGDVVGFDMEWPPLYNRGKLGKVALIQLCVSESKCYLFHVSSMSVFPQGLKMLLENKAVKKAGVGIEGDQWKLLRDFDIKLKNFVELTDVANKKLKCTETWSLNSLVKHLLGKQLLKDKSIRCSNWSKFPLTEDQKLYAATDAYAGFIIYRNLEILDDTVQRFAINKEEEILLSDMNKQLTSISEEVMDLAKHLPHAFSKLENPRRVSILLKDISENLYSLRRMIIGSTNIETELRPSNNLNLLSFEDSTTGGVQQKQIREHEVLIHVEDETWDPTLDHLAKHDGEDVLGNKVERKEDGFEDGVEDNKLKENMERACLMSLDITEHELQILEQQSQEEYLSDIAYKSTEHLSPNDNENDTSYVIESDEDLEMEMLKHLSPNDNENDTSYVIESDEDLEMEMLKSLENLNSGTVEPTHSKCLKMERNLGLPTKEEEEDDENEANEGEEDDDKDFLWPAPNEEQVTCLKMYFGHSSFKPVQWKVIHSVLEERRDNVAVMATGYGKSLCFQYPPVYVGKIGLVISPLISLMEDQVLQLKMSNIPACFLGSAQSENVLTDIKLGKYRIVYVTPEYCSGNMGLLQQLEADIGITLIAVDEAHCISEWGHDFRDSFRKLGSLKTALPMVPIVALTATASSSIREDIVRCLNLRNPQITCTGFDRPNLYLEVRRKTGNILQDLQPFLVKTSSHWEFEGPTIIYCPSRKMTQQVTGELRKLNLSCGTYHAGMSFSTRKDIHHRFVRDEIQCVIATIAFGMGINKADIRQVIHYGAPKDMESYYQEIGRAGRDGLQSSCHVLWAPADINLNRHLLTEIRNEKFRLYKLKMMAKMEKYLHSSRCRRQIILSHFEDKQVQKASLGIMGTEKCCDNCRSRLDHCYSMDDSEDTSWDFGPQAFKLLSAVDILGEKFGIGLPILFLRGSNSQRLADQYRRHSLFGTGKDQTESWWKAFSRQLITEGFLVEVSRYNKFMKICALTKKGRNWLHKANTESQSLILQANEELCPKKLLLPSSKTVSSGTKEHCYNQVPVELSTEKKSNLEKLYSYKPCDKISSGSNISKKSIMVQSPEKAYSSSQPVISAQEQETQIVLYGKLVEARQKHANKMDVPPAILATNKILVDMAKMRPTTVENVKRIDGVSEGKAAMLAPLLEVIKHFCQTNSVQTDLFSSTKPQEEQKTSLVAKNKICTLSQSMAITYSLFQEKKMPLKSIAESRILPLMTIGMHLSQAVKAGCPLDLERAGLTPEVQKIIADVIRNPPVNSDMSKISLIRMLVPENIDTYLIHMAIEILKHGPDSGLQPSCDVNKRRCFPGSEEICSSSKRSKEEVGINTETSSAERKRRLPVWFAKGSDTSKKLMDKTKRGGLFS
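Primary qHTS, 1536-well format. 20 nM WRN + compound, 15 min RT; start with 100 nM forked fluorophore/quencher duplex, 2 mM ATP (final); kinetic read ex 525/em 598 nm.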
POLI inh = DNA polymerase iota (human) inhibition | Q9UNA4 | hit rate 1% among 390,000 | AID 588590 | Pol iota fluorescent replication assay, 10 min | Potency, µM (top dose mostly 115 µM), without a hit: at the highest dose activity, negative = inhibition, most hits filed as inhibitors; further: potency means the concentration at half of the fitted maximal effect
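Pol iota at 10 nM preincubated 15 min with compounds at room temperature; reaction started with fluorescent substrate, 50 nM final. Fluorescence read kinetically at 0 and 10 min; buffer-only wells as negative control.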
Pol kappa inh-1 = DNA polymerase kappa (human) inhibition. hit rate 0.53% among 400,000. purified Pol kappa, fluorescent DNA synthesis assay, 10 min. Q9UBT6. Potency, µM (top dose mostly 107 µM), for the others: at the highest dose activity, negative = inhibition, actives largely listed as inhibitors; further: potency means the concentration at half of the fitted maximal effect; on the % scale 0 is the no-effect control and ±100 the full control effect
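Pol kappa 10 nM + cpd, 15 min RT; start w/ substrate 50 nM final; fluorescence kinetic read, 0 and 10 min. Neg ctrl: buffer, no enzyme.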
Pol beta inh-2 = Human Pol beta inhibitor hit validation; shares compounds with Pol beta inh-1; Pol beta primer extension/strand displacement, fluorescence kinetic; Potency, µM, usual class: inhibitors; hit rate 87% among 250; AID 540280; calls by dose curve; further: potency means the concentration at half of the fitted maximal effect
Klenow inh = Klenow polymerase inhibition, pol beta selectivity check | shares compounds with Pol beta inh-1 | Klenow exo- polymerase counter-screen, fluorescent DNA substrate | activity change, negative = inhibition, % at 57.1 µM | 250 tested, under 10 active
HIV RT inh = HIV-1 RT inhibition, pol beta selectivity check | shares compounds with Pol beta inh-1 | HIV-1 RT polymerase activity, counter-screen | activity % (negative = inhibition, positive = activation), % at 57.1 µM | 250 tested, under 10 active
POLB valid = validation of human DNA polymerase beta inhibitors. AID 540325. shares compounds with Pol beta inh-1. hit rate 91% among 110. inhibition, % at 10 µM. radiolabeled primer extension gel assay, phosphorimager;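 active means inhibition at 10 µM of 30% or more; inconclusive means no clear call, values can overlap the other calls; inactive means inhibition at 10 µM under 30%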
Pol iota confirm = Inhibitors of human DNA polymerase iota, confirmation; hit rate 77% among 1,500; AID 720496; Potency, µM, usual class: inhibitors; shares compounds with Pol kappa inh-1; Pol iota primer extension, TAMRA/BHQ fluorescence; further: potency means the concentration at half of the fitted maximal effect
Pol kappa inh-2 = Pol kappa (human) inhibition, cherry-pick confirmation | hit rate 76% among 920 | purified Pol-kappa, fluorescent strand-displacement substrate | Potency, µM, most hits filed as inhibitors | AID 720501 | shares compounds with Pol eta inh-1; further: potency means the concentration at half of the fitted maximal effect
Pol eta inh-2 = confirmation of human DNA polymerase eta inhibitors; shares compounds with Pol eta inh-1; Pol eta primer extension, TAMRA/BHQ fluorescence, 10 min; Potency, µM, hits mostly inhibitors; hit rate 64% among 2,600; further: potency means the concentration at half of the fitted maximal effect
FEN1 inh-2 = FEN1 inhibition, cherry-pick retest | shares compounds with FEN1 inh-1 | FEN1 flap cleavage, TAMRA/BHQ2 fluorogenic DNA substrate | Potency, µM, most hits filed as inhibitors | hit rate 79% among 880; further: potency means the concentration at half of the fitted maximal effect; nearly all actives have a fitted effect of over 60% in size
* = called active by the depositor; [ ] = remark or other dose. Unless noted, the call rests on the fitted dose curve; in most records, active means well fitted curve in the direction sought with a large enough effect; inconclusive means small, poorly fitted or top-dose-only effect, or another doubt; inactive means no such curve, though single readings can be large; an effect the other way counts as inactive or inconclusive.

Screening O=C1N=c2ccccc2=C1c1sc(Nc2ccc(O)cc2)nc1O returned Pol eta inh-1 32µM*, FEN1 inh-1 inconclusive, Pol beta inh-1 20µM*, WRN helicase inh inconclusive, POLI inh 8.9µM*, Pol kappa inh-1 35µM*, Pol beta inh-2 7.9*, Klenow inh -38, HIV RT inh 6, Pol iota confirm 47*, Pol kappa inh-2 17*, Pol eta inh-2 inconclusive and FEN1 inh-2 76*.
CC1=C(C(=O)OC(C)C)C(c2ccc(Cl)cc2)n2c(s/c(=C\c3ccc(OCC(=O)O)cc3)c2=O)=N1 (stereo unspecified) was read as Pol eta inh-1 8.9µM*, FEN1 inh-1 inconclusive, Pol beta inh-1 3.5µM*, WRN helicase inh -11%[11.6 µM], POLI inh inconclusive, Pol kappa inh-1 -31%, Pol beta inh-2 7.1*, Klenow inh -6, HIV RT inh 19, Pol iota confirm 38*, Pol eta inh-2 60* and FEN1 inh-2 67*.
`O=C(O)c1ccc(/C=C2\COc3ccccc3C2=O)cc1` gave Pol eta inh-1 inconclusive, FEN1 inh-1 1%, Pol beta inh-1 10%, WRN helicase inh inconclusive, POLI inh inconclusive, Pol kappa inh-1 2% and Pol eta inh-2 inconclusive.
`O=C(NC1CCC(O)CC1)c1cc(-c2ccco2)nc2ccccc12` (stereo unspecified) gave Pol eta inh-1 25µM*, FEN1 inh-1 -24%, Pol beta inh-1 13µM*, WRN helicase inh inconclusive, POLI inh 35µM*, Pol kappa inh-1 inconclusive, Pol beta inh-2 28*, Klenow inh -17, HIV RT inh 41, POLB valid 84*, Pol iota confirm 67* and Pol eta inh-2 76*.
For COc1ccc(NC(=O)C2=C(C)Nc3nc(SCc4ccccc4C)nn3C2c2ccc(Br)cc2)cc1 (stereo unspecified) the results were Pol eta inh-1 -8%, FEN1 inh-1 0%, Pol beta inh-1 1%, POLI inh 21% and Pol kappa inh-1 -20%.
Screening CCOC(=O)N1CCc2c(sc3c2c(=O)n(-c2ccc(Cl)cc2)c(=O)n3CC(C)C)C1 returned Pol eta inh-1 -10%, FEN1 inh-1 -4%, Pol beta inh-1 24%, POLI inh 56% and Pol kappa inh-1 7%.
Screening N#Cc1c(NC(=O)CSc2ncnc3sccc23)oc(-c2ccco2)c1-c1ccco1 returned Pol eta inh-1 14µM*, FEN1 inh-1 inconclusive, Pol beta inh-1 10µM*, WRN helicase inh inconclusive, POLI inh inconclusive, Pol kappa inh-1 45µM*, Pol beta inh-2 28*, Klenow inh -20, HIV RT inh -2, POLB valid 93*, Pol iota confirm 42*, Pol kappa inh-2 6.7*, Pol eta inh-2 19* and FEN1 inh-2 67*.
For COC(=O)c1ccccc1NC(=O)c1ccc2nccnc2c1 the results were Pol eta inh-1 32µM*, FEN1 inh-1 -16%, Pol beta inh-1 3.2µM*, WRN helicase inh -28%, POLI inh inconclusive, Pol kappa inh-1 inconclusive, Pol beta inh-2 35*, Klenow inh -27, HIV RT inh 39 and Pol eta inh-2 inconclusive.
`S=C(NCCCc1cnc[nH]1)NCCCN(Cc1ccc(Cl)cc1)c1ccc(Br)cc1` gave FEN1 inh-1 inconclusive, POLI inh -2% and Pol kappa inh-1 -21%.
`CC1O[C@@H](OC2C(COC3OC(CO)C(O)[C@H](O)C3O)OC(OC3CC[C@]4(C)C(CC[C@@]5(C)[C@@H]4CC=C4[C@@H]6CC(C)(C)CC[C@]6(CO)C(O)C[C@]45C)C3(C)C)C(O)C2O)C(O)C(O)C1O` (stereo partly specified) gave Pol eta inh-1 -7%, FEN1 inh-1 -13%, WRN helicase inh -1%, POLI inh -6% and Pol kappa inh-1 -5%.
Screening Oc1ccc(Br)cc1/C=N/n1c(-c2ccccc2)n[nH]c1=S returned Pol eta inh-1 -7%, FEN1 inh-1 -7%, Pol beta inh-1 6%, WRN helicase inh -8%, POLI inh inconclusive and Pol kappa inh-1 -24%.
Cc1ccc(-c2cc(-c3ccco3)c(C#N)c(=O)[nH]2)cc1 was read as Pol eta inh-1 28µM*, FEN1 inh-1 inconclusive, Pol beta inh-1 11µM*, WRN helicase inh 32µM*, POLI inh inconclusive, Pol kappa inh-1 inconclusive, Pol beta inh-2 22*, Klenow inh -28, HIV RT inh -5, POLB valid 96*, Pol iota confirm 21*, Pol eta inh-2 15* and FEN1 inh-2 67*.
For O=C(O)C(Cc1ccccc1)N1C(=O)/C(=C/c2ccccc2)SC1=S (stereo unspecified) the results were Pol eta inh-1 -21%, FEN1 inh-1 -3%, Pol beta inh-1 2%, WRN helicase inh 1%, POLI inh 2% and Pol kappa inh-1 2%.
`O=C(CSc1ccccn1)Nc1ccc2c(c1)C(=O)c1ccccc1C2=O` gave Pol eta inh-1 inconclusive, FEN1 inh-1 inconclusive, Pol beta inh-1 8.9µM*, WRN helicase inh 40µM*, POLI inh 3%, Pol kappa inh-1 -24%, Pol beta inh-2 11*, Klenow inh -26, HIV RT inh 24, Pol iota confirm 53*, Pol kappa inh-2 60* and Pol eta inh-2 60*.
